Screening results as filed in PubChem BioAssay.
phage Ecoli inh: E. coli growth loss with phage present; growth absorbance; inhibition, % at 11.9 µM; 360,000 tested, 0.26% active; AID 651602; in the data active means inhibition above about 11%
AddAB inh: less growth of phage-infected E. coli with AddAB; E. coli expressing H. pylori AddAB, absorbance growth; inhibition, % at 11.9 µM; 330,000 tested, 0.29% active; in the data active means inhibition above about 12%
E coli growth-1: E. coli growth inhibition | OD600 absorbance (concentration not given with the values) | AID 1053175 | Escherichia coli growth, OD600, 23 h; stronger effect = lower value | 330,000 tested, 0.21% active;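 active means OD600 absorbance below the run mean of sample wells minus 3.6 SD, in any replicate, cut at about 0.56 in these data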
E coli growth-2: reduces bacterial viability in AddAB counter-screen. E. coli V3065 growth, OD600 absorbance, 18 h. 330,000 tested, 0.27% active. inhibition, % at 11.9 µM;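 active means inhibition above the campaign's mean inhibition across all tested compounds plus 3 SD, cut at about 9.9% in these data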;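 further: uninfected addAB+ strain grown without phage in ampicillin broth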
Tat export inh: E. coli Tat transport inhibition; E. coli MC4100 TorA-mCherry Tat export, fluorescence; inhibition, % at 10 µM; 340,000 tested, 0.036% active; AID 488895;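 active means mean replicate inhibition at least 50% and at least half of replicates individually reaching 50%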;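 further: exported cargo escapes ClpAP degradation while cytoplasmic cargo is degraded and loses fluorescence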
AddAB confirm: confirmation screen: growth loss of phage-infected E. coli expressing H. pylori AddAB | shares compounds with AddAB inh | E. coli V3065 expressing H. pylori AddAB, T4 phage, OD; T4 phage with gene 2 nonsense mutations | inhibition, % at 11.9 µM | 880 tested, 64% active;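 active means mean inhibition above a set limit taken from the earlier primary screen, cut at about 13% in these data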;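 further: higher means less bacterial growth since AddAB block lets phage replicate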
RecBCD counter: AddAB counter-screen: growth loss of RecBCD+ E. coli infected with mutant T4 phage; shares compounds with AddAB inh; E. coli V66 + mutant T4 phage, OD growth; inhibition, % at 11.9 µM; 880 tested, 73% active; AID 488955;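 active means mean inhibition above the mean of solvent-only control wells plus 3 SD, cut at about 4% in these data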;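 further: optical density read after an 18 h incubation at 37 °C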
Bact viability: counter-screen for AddAB inhibitors: inhibitors of bacterial viability | 880 tested, 35% active | shares compounds with AddAB inh | AID 488956 | absorbance (AddAB counterscreen) | inhibition, % at 11.9 µM; in the data active means inhibition above about 25%
RecBCD conf: confirmation: growth loss of phage-infected RecBCD+ E. coli (RecBCD inhibitor screen); shares compounds with phage Ecoli inh; E. coli V66 + T4 2- phage, growth OD; inhibition, % at 11.9 µM; 890 tested, 45% active;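 active means mean inhibition over triplicates exceeding the hit threshold derived in the original primary screen, cut at about 11% in these data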
Ecoli viability: counter-screen for RecBCD inhibitors: inhibitors of bacterial viability; E. coli viability, absorbance (OD) growth; 890 tested, 29% active; shares compounds with phage Ecoli inh; AID 651983; inhibition, % at 11.9 µM; in the data active means inhibition above about 20%;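 further: E. coli strain V66 grown with compound alone and no phage infection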
AddAB counter: growth loss of phage-infected AddAB E. coli, RecBCD counter-screen; shares compounds with phage Ecoli inh; E. coli expressing H. pylori AddAB + T4 phage, OD growth; gene 2 mutant T4, recBCD-deleted host; inhibition, % at 11.9 µM; 890 tested, 45% active; AID 651984;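 active means mean inhibition above the solvent-only control wells' mean plus 3 SD, cut at about 22% in these data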;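 further: higher means less bacterial growth from phage killing when AddAB is blocked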
Large screens that a line does not name were inactive (follow-up assays come after a bar, where shown); ! = not active in a repeat. Shown are actives, neighbours in structure and some others; about 0.5% of the full set was active somewhere.

CC(=O)NC(c1ccc(C(C)C)cc1)c1ccc2cccnc2c1O (stereo not drawn)	phage Ecoli inh 23, AddAB inh 20, E coli growth-2 24 (no result: E coli growth-1) | AddAB confirm 15 | RecBCD counter 17 | Bact viability inactive | RecBCD conf 13 | Ecoli viability inactive | AddAB counter inactive
O=c1c2cc(Br)ccc2nc(-c2cccc(C(F)(F)F)c2)n1O	phage Ecoli inh 17, AddAB inh 16, E coli growth-2 16 | AddAB confirm inactive | RecBCD counter 16 | Bact viability inactive | RecBCD conf inactive | Ecoli viability inactive | AddAB counter inactive
Cc1nc2ccccc2n1CC(=O)NN=Cc1cccnc1	none (no result: phage Ecoli inh, AddAB inh, E coli growth-2, Tat export inh)
CCCCC(=O)NC(c1ccccc1Cl)c1ccc2cccnc2c1O (stereo not drawn)	phage Ecoli inh 21, AddAB inh 19, E coli growth-2 28 (no result: E coli growth-1) | AddAB confirm 22 | RecBCD counter 19 | Bact viability inactive | RecBCD conf 14 | Ecoli viability inactive | AddAB counter 24
O=C(NN=Cc1ccccc1)c1sccc1OCc1ccc(F)cc1	none (no result: phage Ecoli inh, AddAB inh, E coli growth-2, Tat export inh)
COc1ccc(/C=N/NC(=O)c2nc(-c3ccccc3)n(-c3ccccc3)n2)c(O)c1	phage Ecoli inh 22, AddAB inh 21, E coli growth-2 19 (no result: E coli growth-1) | AddAB confirm inactive | RecBCD counter 19 | Bact viability inactive | RecBCD conf 11 | Ecoli viability inactive | AddAB counter inactive
C[C@H]1[C@H](NC(=O)C(=NOC(C)(C)C(=O)O)c2csc(N)n2)C(=O)N1S(=O)(=O)O	phage Ecoli inh 100, AddAB inh 100, E coli growth-2 99 (no result: E coli growth-1) | AddAB confirm 100 | RecBCD counter 99 | Bact viability 101 | RecBCD conf 98 | Ecoli viability 99 | AddAB counter 101
O=C(COC(=O)c1ccccc1)Nc1ncc([N+](=O)[O-])s1	none
CC(=O)NC(c1ccco1)c1cc(Cl)c2cccnc2c1O (stereo not drawn)	none (no result: AddAB inh, E coli growth-1, E coli growth-2, Tat export inh)
NC(=NCCCCCCN=C(N)/N=C(\N)Nc1ccc(Cl)cc1)/N=C(\N)Nc1ccc(Cl)cc1	phage Ecoli inh 105.7!, AddAB inh 103.0, E coli growth-2 104.7, Tat export inh 155.8! (no result: E coli growth-1) | AddAB confirm 100.0 | RecBCD counter 100.6 | Bact viability 99.6 | RecBCD conf 103.9 | Ecoli viability 104.6 | AddAB counter 104.0
O=C(NNC(=O)c1cc2cc(Br)ccc2oc1=O)c1ccc(O)cc1O	phage Ecoli inh 18, AddAB inh 24, E coli growth-2 23 | AddAB confirm inactive | RecBCD counter 14 | Bact viability inactive | RecBCD conf inactive | Ecoli viability inactive | AddAB counter inactive
FC(F)(F)c1cccc(NC(=S)NNC(=S)Nc2cccc(C(F)(F)F)c2)c1	none (no result: phage Ecoli inh, E coli growth-1, Tat export inh)
CCn1cc(C(=O)N[C@H](C(=O)O)C(C)C)c(=O)c2cc3c(cc21)OCO3	phage Ecoli inh 11.5, AddAB inh 58.6, E coli growth-1 0.0685, E coli growth-2 55.1 | AddAB confirm 101.3 | RecBCD counter 10.0 | Bact viability 78.4 | RecBCD conf inactive | Ecoli viability inactive | AddAB counter 51.5
Oc1cccc(C(Nc2nccs2)c2ccc3cccnc3c2O)c1 (stereo not drawn)	phage Ecoli inh 16, AddAB inh 18, E coli growth-2 16 | AddAB confirm 19 | RecBCD counter 17 | Bact viability inactive | RecBCD conf inactive | Ecoli viability inactive | AddAB counter inactive
CS(=O)(=O)c1ccc([C@@H](O)[C@@H](CF)NC(=O)C(Cl)Cl)cc1	phage Ecoli inh 85, AddAB inh 84, E coli growth-2 85, Tat export inh 147 (no result: E coli growth-1) | AddAB confirm 87 | RecBCD counter 90 | Bact viability 87 | RecBCD conf 92 | Ecoli viability 94 | AddAB counter 84
CCCC(=O)NC(c1ccc(OC)cc1)c1ccc2cccnc2c1O (stereo not drawn)	phage Ecoli inh 31, AddAB inh 28, E coli growth-2 30 | AddAB confirm 25 | RecBCD counter 25 | Bact viability inactive | RecBCD conf 16 | Ecoli viability 23 | AddAB counter 23
O=C(NC(NC(=S)Nc1ccc(Cl)c(Cl)c1)C(Cl)(Cl)Cl)c1ccco1 (stereo not drawn)	phage Ecoli inh 13.7, AddAB inh 14.4, E coli growth-2 14.1 | AddAB confirm 20.2 | RecBCD counter 12.7 | Bact viability inactive | RecBCD conf inactive | Ecoli viability inactive | AddAB counter inactive
N=C(N)SCc1ccc(Cl)cc1Cl	phage Ecoli inh 71.9, AddAB inh 81.6, E coli growth-1 0.117, E coli growth-2 68.4 | AddAB confirm 86.0 | RecBCD counter 66.2 | Bact viability 89.0 | RecBCD conf 68.2 | Ecoli viability 69.3 | AddAB counter 90.4
CCCCn1nnnc1SCC(=O)c1cc(Cl)ccc1OC	none
O=C(NNC(=S)Nc1ccc(Cl)c(Cl)c1)c1ccccn1	phage Ecoli inh 17, AddAB inh 14, E coli growth-2 17 | AddAB confirm 26 | RecBCD counter 17 | Bact viability 25 | RecBCD conf 14 | Ecoli viability inactive | AddAB counter 34
COc1ccc(C=Nn2c(-c3n[nH]c4c3CCC4)n[nH]c2=S)cc1OC	none (no result: phage Ecoli inh, AddAB inh, E coli growth-2, Tat export inh)
CCCCC(=O)NC(c1ccc(C(C)C)cc1)c1ccc2cccnc2c1O (stereo not drawn)	phage Ecoli inh 17, AddAB inh 17, E coli growth-2 20 | AddAB confirm 18 | RecBCD counter 15 | Bact viability inactive | RecBCD conf inactive | Ecoli viability inactive | AddAB counter inactive
COCc1cc(C)nc(OCC(=O)NN=Cc2ccc(OC)c(O)c2)c1C#N	none (no result: phage Ecoli inh, AddAB inh, E coli growth-2, Tat export inh)
Brc1cc(C=Nn2cnnc2)oc1Br	none (no result: phage Ecoli inh, AddAB inh, E coli growth-2, Tat export inh)
Cc1c(OC(C)C(=O)N[C@H](C(=O)O)c2ccccc2)ccc2c3c(c(=O)oc12)CCCC3 (stereo partly drawn)	none
c1ccc(-c2sc3ccccc3c2-c2ccc(OCCN3CCCCC3)cc2)cc1	none
COc1ccc2nc(NC(=O)CCNC(=O)c3ccco3)sc2c1	phage Ecoli inh 12, AddAB inh 16, E coli growth-2 14 | AddAB confirm 14 | RecBCD counter 12 | Bact viability inactive | RecBCD conf inactive | Ecoli viability inactive | AddAB counter inactive
